HT1080-NT tox = kills 2HG-producing HT-1080-NT fibrosarcoma cells | AID 686970 | Potency, µM (doses to about 46.1 µM), hits mostly cytotoxic | HT-1080-NT fibrosarcoma viability, CellTiter-Glo ATP luminescence, 48 h | actives 1.6% (n = 360,000);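 also: NT is the 2HG producing partner of a matched IDH1 knockdown line; nearly all actives have a fitted effect of over 55% in size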
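HT-1080-NT; 750 cells/well; 5% FBS RPMI; 48 h compound, 37 degrees C; CellTiter-Glo luminescence; curve fitting and curve-class assignment.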
HT1080 IDH1KD tx = HT-1080 IDH1 knockdown cell toxicity (counter line); HT-1080 IDH1 knockdown viability, ATP luminescence, 48 h; Potency, µM (doses to about 46.1 µM), actives largely listed as cytotoxic; actives 2% (n = 360,000)
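Knockdown cells (IDH1KD HT-1080) received compounds 2 h after plating at 750 cells/well and were kept 48 h at 37 °C in 5% FBS RPMI. A CellTiter-Glo luminescence read gave % activity for curve fitting.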
DT40 TDP1 CPT = DT40-hTDP1 cell growth loss with CPT | chicken DT40 Tdp1-/-;hTDP1 cells + 20 nM CPT, ATP luminescence, 48 h | Potency, µM (series often up to 46.2 µM), usual class: inhibitors | actives 12% (n = 420,000) | AID 686979; also: nearly all actives have a fitted effect of over 55% in size
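Cell growth measured by CellTiter-Glo luminescence after a minimum 48 h, 37 C compound exposure with 20 nM CPT in Tdp1-knockout DT40 cells stably expressing hTDP1, seeded 400/well; qHTS titration format.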
TDP1 cell noCPT = qHTS for Inhibitors of human tyrosyl-DNA phosphodiesterase 1 (TDP1): qHTS in cells in absence of CPT; DT40 Tdp1-/- hTDP1 cells, no CPT, ATP luminescence, 48 h; Potency, µM (series often up to 46.2 µM), hits mostly inhibitors; actives 15% (n = 420,000); also: nearly all actives have a fitted effect of over 55% in size
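Growth of hTDP1-complemented DT40 Tdp1-knockout cells is measured by ATP luminescence after at least 48 hr compound exposure at 37 °C, with DMSO substituting for the 20 nM CPT used in the parallel screen.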
IL-1B inflam inh = inflammasome signaling inhibition, IL-1 beta readout; actives 4.7% (n = 360,000); activity change, % at 57.5 µM; THP-1 LPS/ATP IL-1B secretion, AlphaLISA, 16 h; active compounds read low; in the data active = activity change below about -50%; inconclusive = mostly about -30% to -49%
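THP-1 cells pretreated 1 hr with compounds (up to 57.5 uM final), then stimulated with LPS (250 ng/mL final) plus ATP (1.25 mM final); secreted IL-1B measured by AlphaLISA after 16 hr, decreased signal indicating inhibition.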
Large screens that a line does not name were inactive. Most compounds without a hit are left out; they make up all but 19% or so of the library. Unless noted, calls follow the shape of the dose curve; as a rule, active = well fitted curve in the direction sought with a large enough effect; inconclusive = small, poorly fitted or top-dose-only effect, or another doubt; inactive = no such curve, though single readings can be large; an effect the other way counts as inactive or inconclusive.

O=C(C[C@@H]1C/C=C\C[C@@H](Cc2ccc(F)cc2)C(=O)OC[C@@H]2CCCN2C1=O)N[C@H](CO)Cc1ccccc1	DT40 TDP1 CPT inconclusive, TDP1 cell noCPT 23.1µM
Cc1c(C(=O)NCc2ccccc2Cl)sc2nc[nH]c(=O)c12	none (no result: HT1080-NT tox, HT1080 IDH1KD tx, IL-1B inflam inh)
Cn1c(N)c(C(=O)/C=C/c2ccccc2)c(=O)[nH]c1=O	none
Cc1cccc(COCC(Cc2ccccc2)N2CCN(C(=O)c3ccc(C(F)(F)F)cc3)CCC2=O)c1 (stereo not given)	DT40 TDP1 CPT 23µM, TDP1 cell noCPT 21µM, IL-1B inflam inh -76
Cc1cccc(C)c1NC(=O)Cn1c(=O)n(CCC(=O)NCc2ccccc2Cl)c(=O)c2sccc21	none (no result: HT1080-NT tox, HT1080 IDH1KD tx, IL-1B inflam inh)
CC1=C(C(N)=O)C(c2ccccc2[N+](=O)[O-])n2ncnc2N1 (stereo not given)	none
CC1(C)C2CCC1(CS(=O)(=O)N1CCN(c3ccc(F)cc3)CC1)C(=O)C2 (stereo not given)	none
COc1ccccc1N1CCN(C(=O)CCNS(=O)(=O)c2ccc3c(c2)CCN3C(=O)C2CC2)CC1	DT40 TDP1 CPT 16.4µM, TDP1 cell noCPT 23.1µM (no result: HT1080-NT tox, HT1080 IDH1KD tx, IL-1B inflam inh)
COc1ccc(NC(=O)CSc2nnc3n2CCCCC3)cc1OC	HT1080-NT tox inconclusive, TDP1 cell noCPT 0.21µM, IL-1B inflam inh inconclusive
O=C(CCc1nnc2n(CCc3ccccc3)c(=O)c3ccccc3n12)NCCCN1CCCCC1	DT40 TDP1 CPT inconclusive, TDP1 cell noCPT inconclusive, IL-1B inflam inh inconclusive
COc1c(F)c(F)c(C(=O)Nc2ccc(N3CCN(C(C)=O)CC3)c(Cl)c2)c(F)c1F	DT40 TDP1 CPT inconclusive, TDP1 cell noCPT inconclusive
Cc1cccc(-c2cccc(NC(=O)C3CCCN(C(=O)c4ocnc4C)C3)c2)c1 (stereo not given)	DT40 TDP1 CPT 23µM, TDP1 cell noCPT 21µM
O=C1C(=O)c2ccc(-c3ccccc3)cc2-c2ccccc21	HT1080-NT tox 3.7µM, HT1080 IDH1KD tx 3.3µM, DT40 TDP1 CPT 0.92µM, TDP1 cell noCPT 2.6µM, IL-1B inflam inh -57
CCN(CC)C(=O)C(=O)c1cn(CCOc2ccccc2)c2ccccc12	DT40 TDP1 CPT inconclusive
CC1(C)OCC(CNC(=O)c2[nH]c(C(F)(F)F)nc2-c2ccccc2)O1 (stereo not given)	none
O=C(C[C@H]1C(=O)N(Cc2ccccc2)C[C@@H]1Cc1ccccc1)Nc1ccccc1	DT40 TDP1 CPT 13µM, TDP1 cell noCPT 11µM
COc1ccc(CCNC(=O)C2CCCN(S(=O)(=O)c3ccc(F)cc3)C2)cc1 (stereo not given)	DT40 TDP1 CPT inconclusive, TDP1 cell noCPT 16.4µM
CCCCOC(=O)c1sc2nc(C)cc(C)c2c1N	DT40 TDP1 CPT inconclusive, TDP1 cell noCPT inconclusive, IL-1B inflam inh inconclusive
Nc1ccccc1NC(=O)NC(=O)c1ccccc1	DT40 TDP1 CPT inconclusive
CC(C)CNC(=O)COC(=O)CCC(=O)c1ccc(Cl)cc1	none
Cc1occc1C(=O)N/N=C/C=C/c1ccc(N(C)C)cc1	HT1080-NT tox inconclusive, HT1080 IDH1KD tx inconclusive, DT40 TDP1 CPT inconclusive, TDP1 cell noCPT inconclusive
O=C(CNC(=O)C(c1ccccc1)c1ccccc1)OCC(=O)c1cccs1	DT40 TDP1 CPT 1.6µM, TDP1 cell noCPT 1.5µM
CCN1C(c2ccccc2)=C(c2ccccc2)S/C1=C/C=C1\SC(=S)N(C)C1=O	DT40 TDP1 CPT 10µM, TDP1 cell noCPT 10µM
Cc1ccc2c(c1)N(C(=O)CCC(=O)NCc1cccc(Cl)c1)CC(C)O2 (stereo not given)	DT40 TDP1 CPT inconclusive, TDP1 cell noCPT 16µM, IL-1B inflam inh inconclusive
Cn1nc(C(=O)OCC(=O)Nc2ccc3ccccc3c2)c2ccccc2c1=O	none
Cc1ccc(C)c(NC(=O)Cn2ncc3c([nH]c4ccccc43)c2=O)c1	none (no result: HT1080-NT tox, HT1080 IDH1KD tx, IL-1B inflam inh)
CCC(=O)N1CCc2cc(Br)cc(S(=O)(=O)CCC(=O)N(CC)CC)c21	none
CC(=N)c1c(O)c2ccccc2oc1=O	IL-1B inflam inh inconclusive
CC1(C)C(=O)C2(CCCC2)C(=O)OC1c1ccco1 (stereo not given)	none
Cc1ccc(S(=O)(=O)c2cnc(SCC(=O)Nc3cccc(Cl)c3)nc2N)cc1C	DT40 TDP1 CPT inconclusive, TDP1 cell noCPT 23µM (no result: HT1080-NT tox, HT1080 IDH1KD tx, IL-1B inflam inh)
CCOc1ccc(OCCOCCNCCOC)cc1	none
Cc1ccccc1C(=O)Nc1nc2nc(-c3ccccc3)cc(=O)n2[nH]1	none (no result: HT1080-NT tox, HT1080 IDH1KD tx, IL-1B inflam inh)
O=C1NC(=O)/C(=C/C(=O)N2CCOCC2)S1	none
COC(=O)c1ccc(Oc2ccc(C(F)(F)F)cn2)cc1	HT1080-NT tox inconclusive
CCCCCCCOc1ccc(C2(C)NC(=O)NC2=O)cc1 (stereo not given)	TDP1 cell noCPT inconclusive
COc1ccccc1-c1c(C(F)(F)F)oc2cc(OC(=O)c3cccc([N+](=O)[O-])c3C)ccc2c1=O	HT1080 IDH1KD tx inconclusive, DT40 TDP1 CPT 21µM, TDP1 cell noCPT 23µM
O=C(NNC(=O)c1cnccn1)c1ccc(Cl)c(Cl)c1	HT1080-NT tox inconclusive, HT1080 IDH1KD tx inconclusive, DT40 TDP1 CPT 7.3µM, TDP1 cell noCPT 3.7µM
CN1/C(=C/C(=S)NC(=O)C2(C)CC2(Cl)Cl)C(C)(C)c2ccccc21 (stereo not given)	DT40 TDP1 CPT inconclusive, TDP1 cell noCPT 23µM
CCOC(=O)N/N=C(\C)c1ccc(C)c([N+](=O)[O-])c1	TDP1 cell noCPT inconclusive
COc1cc(C(=O)COC(=O)C2CCCCC2)cc(OC)c1OC	none
COc1ccccc1OCCC(=O)OCCN1C(=O)c2ccccc2C1=O	none
Cc1ccc(-c2nc(CS(=O)CC(=O)NCCN3CCCCCC3)c(C)o2)cc1 (stereo not given)	TDP1 cell noCPT inconclusive
CC(C)[C@H]1c2ccc(F)cc2CC[C@@]1(CCN(C)CCCc1nc2ccccc2[nH]1)OC(=O)C1CC1	DT40 TDP1 CPT 5.01µM, TDP1 cell noCPT 4.47µM (no result: HT1080-NT tox, HT1080 IDH1KD tx, IL-1B inflam inh)
c1ccc(Cn2cc(CN3CCCO3)c(-c3ccc4c(c3)OCO4)n2)cc1	none
O=C(NCc1cccc(C(F)(F)F)c1)c1ccc2sc([C@@H]3O[C@H](CO)[C@@H](O)[C@H]3O)nc2c1	DT40 TDP1 CPT inconclusive, TDP1 cell noCPT inconclusive
Fc1ccc(C(Nc2ccccc2Cl)c2nnc(-c3ccccc3Cl)o2)cc1 (stereo not given)	DT40 TDP1 CPT inconclusive, TDP1 cell noCPT 21µM (no result: HT1080-NT tox, HT1080 IDH1KD tx, IL-1B inflam inh)
O=C(CCNC(=O)N1CC(=O)Nc2ccccc21)NCc1cccc(C(F)(F)F)c1	none
COc1ccccc1CNC(=O)CCCn1c(=O)c2ccccc2n(Cc2ccccc2C#N)c1=O	DT40 TDP1 CPT 26µM, TDP1 cell noCPT 4.6µM (no result: HT1080-NT tox, HT1080 IDH1KD tx, IL-1B inflam inh)
CCn1c(CNC(=O)c2ccco2)nnc1SCC(=O)Nc1ccccc1Cl	none
Cc1c(/C=N/NC(=O)c2cccs2)c2ccccc2n1Cc1ccccc1Cl	DT40 TDP1 CPT 16µM, TDP1 cell noCPT 21µM
CCN(CC)CCN(Cc1cc2cc(C)cc(C)c2[nH]c1=O)C(=S)NCc1ccco1	DT40 TDP1 CPT 25.9µM, TDP1 cell noCPT 23.1µM
